Measured values published in PubChem BioAssay (NCI).
Where “and” joins values, the source holds several entries; their conditions need not be identical. Identical values can stand only once. This is part of a sample that, as a whole, favours compounds with a hit. Of some 79,000 tested, about 15% had one in any assay. Calls of active or inactive are those of the source. Rule as the data show it: active = growth inhibition above about 70%; inactive = the rest.

How the values were obtained:
[1] = NCI Yeast Anticancer Drug Screen. Data for the rad50 strain (AID 155);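 also: 0% = growth of vehicle-only cultures of the same strain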; settings: S. cerevisiae rad50 strain growth inhibition, stronger effect = higher value
Procedure, shortened: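 Relative growth inhibition (compound vs vehicle) was measured in yeast with a defined repair-gene alteration.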

[2] = NCI Yeast Anticancer Drug Screen. Data for the mec2-1 strain (AID 157); settings: S. cerevisiae mec2-1 strain, stronger effect = higher value
Procedure, shortened: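 Mutant yeast (mec2-1) grown with compound; growth inhibition relative to vehicle control reported.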

[3] = NCI Yeast Anticancer Drug Screen. Data for the cln2 rad14 strain (AID 165);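 also: 0% = growth equal to vehicle treated cultures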; settings: S. cerevisiae cln2 rad14 strain, stronger effect = higher value
Procedure, shortened: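 Readout is yeast growth inhibition versus vehicle-treated controls, using a strain with cln2 and rad14 alterations exposed to compound.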

[4] = NCI Yeast Anticancer Drug Screen. Data for the mlh1 rad18 strain (AID 175); settings: S. cerevisiae mlh1 rad18 strain growth inhibition, stronger effect = higher value
Procedure, shortened: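 Genetically defined yeast (DNA repair-deficient) exposed to compounds; growth inhibition determined relative to vehicle.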

[5] = NCI Yeast Anticancer Drug Screen. Data for the sgs1 mgt1 strain (AID 161);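 also: 0% = growth of cultures given vehicle only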; settings: S. cerevisiae sgs1 mgt1 strain, stronger effect = higher value
Procedure, shortened: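 Percent growth inhibition was derived by comparing compound-exposed mutant yeast with vehicle-exposed cultures. The strain carries alterations in DNA damage repair.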

[6] = NCI Yeast Anticancer Drug Screen. Data for the bub3 strain (AID 167); settings: S. cerevisiae bub3 mutant strain, stronger effect = higher value
Procedure, shortened: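 Screening used yeast with an engineered genetic alteration affecting cell cycle control. Compound-exposed cultures were compared with vehicle cultures, and reduced growth was taken as inhibition.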

[7] = at 5.0 µM (retest, dose inferred, filed as 0.5)
[8] = at 50.0 µM (retest, dose inferred, filed as 5.0)

Measured: growth inhibition

C[C-](O)O.O/C(=C\[C-](O)c1ccccc1)c1ccccc1.O/C(=C\[C-](O)c1ccccc1)c1ccccc1.[Nd+3] (centres undefined)
inactive: [1]; [7] 36% | [1]; [8] 36% | [2]; [7] 36% | [2]; [8] 36% | [3]; [7] 21% | [3]; [8] 21% | [4]; [7] 30% | [4]; [8] 30%
active: [1]; at 50.0 µM 90.1% | [2]; at 50.0 µM 92.7% | [3]; at 50.0 µM 88.7% | [4]; at 50.0 µM 85.9%

O=C(NCCc1c(-c2ccccc2)[nH]c2ccccc12)C(F)(F)F
inactive: [1]; [7] 11% | [1]; at 50.0 µM 46.6% | [2]; [7] -3% | [2]; at 50.0 µM 49.8% | [5]; [7] 10% | [3]; [7] -2% | [3]; at 50.0 µM 59.2% | [6]; [7] -10% | [4]; [7] 3% | [4]; at 50.0 µM 60.3%
active: [5]; at 50.0 µM 79.5% | [6]; at 50.0 µM 72.5%

CCN(CC)CCCC(Nc1c2ccc(Cl)cc2nc2ccc(OC)cc12)c1cccs1 (centres undefined)
inactive: [5]; at 50.0 µM 65.9% | [3]; [8] 62% | [6]; [8] 68% | [6]; at 50.0 µM 68.9% | [4]; at 50.0 µM 62.5%
active: [1]; [7] 91% | [1]; [8] 74% | [1]; at 50.0 µM 81.5% | [5]; [7] 92% | [5]; [8] 75% | [3]; [7] 87% | [3]; at 50.0 µM 74.8% | [6]; [7] 90% | [4]; [7] 91% | [4]; [8] 72%

COC(=O)c1nc(=S)[nH]c(C(=O)OC)c1C(=O)c1ccccn1
inactive: [1]; [7] 7% | [5]; [7] 0% | [3]; [7] 2% | [6]; [7] 6% | [4]; [7] -15%
active: [1]; [8] 93% | [1]; at 50.0 µM 82% | [5]; [8] 87% | [5]; at 50.0 µM 84.5% | [3]; [8] 84% | [3]; at 50.0 µM 70.5% | [6]; [8] 86% | [6]; at 50.0 µM 82.8% | [4]; [8] 91% | [4]; at 50.0 µM 89.1%

CCCCCCCCCCCCCCCCCCOP(=O)([O-])OC1CC[N+](C)(C)CC1
active: [2]; [7] 98% | [2]; [8] 99% | [2]; at 50.0 µM 92.5% | [5]; [7] 98% | [5]; [8] 99% | [5]; at 50.0 µM 91% | [3]; [7] 96% | [3]; [8] 99% | [3]; at 50.0 µM 90.2% | [6]; [7] 97% | [6]; [8] 99% | [6]; at 50.0 µM 89% | [4]; [7] 97% | [4]; [8] 99% | [4]; at 50.0 µM 92.5%

Nc1ncnc2c1ncn2C1OC(CO)C(O)C1O (centres undefined)
inactive: [1]; at 50.0 µM -12.3% and 53.1% and 0.85% | [2]; at 50.0 µM -10.9% and 11.8% and -9.1% | [5]; at 50.0 µM -1.8% and 43.4% and 5.55% | [3]; at 50.0 µM 14.6% and -0.75% and -5.05% | [6]; at 50.0 µM 4.6% and 18.7% and 26.4% | [4]; at 50.0 µM -23.1% and 27.6% and 19.4%

NC(=S)N/N=C1/C(=O)c2cccc3cccc1c23
inactive: [2]; [7] -2% | [2]; at 50.0 µM 0.1% | [5]; [7] 1% | [5]; at 50.0 µM 66.7% | [3]; [7] -9% | [3]; [8] 65% | [3]; at 50.0 µM -26.7% | [6]; [7] 9% | [6]; [8] 65% | [6]; at 50.0 µM 7.65% | [4]; [7] 6%
active: [2]; [8] 78% | [5]; [8] 80% | [4]; [8] 90% | [4]; at 50.0 µM 70.5%

CC(=O)N=C1N(/C=C2\C(=O)Oc3ccccc3C2=O)C(=O)/C(=C/c2ccco2)N1C
inactive: [1]; [7] -12% | [5]; [7] -6% | [5]; [8] 65% | [3]; [7] -7% | [3]; [8] 24% | [6]; [7] -22% | [4]; [7] -17% | [4]; [8] 61%
active: [1]; [8] 84% | [1]; at 50.0 µM 97.6% | [5]; at 50.0 µM 96.2% | [3]; at 50.0 µM 91% | [6]; [8] 76% | [6]; at 50.0 µM 97.7% | [4]; at 50.0 µM 98.7%

COC1(OC)OC2=C(OC1(OC)OC)c1ccccc1C2=O
inactive: [2]; [7] 9% | [2]; [8] 14% | [2]; at 50.0 µM -13.1% | [5]; [7] 5% | [5]; [8] 7% | [5]; at 50.0 µM -11.8% | [3]; [7] 5% | [3]; [8] 3% | [3]; at 50.0 µM -15.2% | [6]; [7] 4% | [6]; [8] 8% | [6]; at 50.0 µM -16.6% | [4]; [7] 14% | [4]; [8] 12% | [4]; at 50.0 µM -55.2%

CC(=O)Nc1cccc2cc(O)ccc12
inactive: [1]; at 50.0 µM 16.8% and 18.5% and 17% | [2]; at 50.0 µM -5.9% and 4.7% and -9.55% | [5]; at 50.0 µM -2.2% and -3.8% and 10.3% | [3]; at 50.0 µM -11.6% and -20.1% and 11.6% | [6]; at 50.0 µM -11.8% and -11.7% and -4.3% | [4]; at 50.0 µM 23.2% and 18.1% and 22.8%

Cc1cc(N(CCOS(C)(=O)=O)CCOS(C)(=O)=O)ccc1C=Nc1ccc(-c2csc(-c3ccc(Cl)cc3)n2)cc1
active: [2]; [8] 96% | [2]; at 50.0 µM 97% | [5]; [8] 93% | [5]; at 50.0 µM 96.4% | [3]; [8] 93% | [3]; at 50.0 µM 87.7% | [6]; [8] 88% | [6]; at 50.0 µM 90.3% | [4]; [8] 95% | [4]; at 50.0 µM 94.9%
inactive: [2]; [7] 17% | [5]; [7] 18% | [3]; [7] 4% | [6]; [7] -2% | [4]; [7] 57%

O=Nc1c(O)ccc2ccccc12.[Fe].[Na+]
inactive: [2]; [7] 14% | [5]; [7] 8% | [3]; [7] -2% | [6]; [7] 13% | [4]; [7] 4%
active: [2]; [8] 98% | [2]; at 50.0 µM 97.7% | [5]; [8] 98% | [5]; at 50.0 µM 98.5% | [3]; [8] 96% | [3]; at 50.0 µM 96.6% | [6]; [8] 98% | [6]; at 50.0 µM 97.6% | [4]; [8] 97% | [4]; at 50.0 µM 96.2%

Cc1cc(N)c2c(c1O)C(=O)c1ccccc1C2=O
inactive: [2]; [7] -1% | [2]; [8] 26% | [2]; at 50.0 µM 7.35% | [5]; [7] -5% | [5]; [8] 39% | [5]; at 50.0 µM -0.6% | [3]; [7] 0% | [3]; [8] 21% | [3]; at 50.0 µM 25.1% | [6]; [7] -5% | [6]; [8] 42% | [6]; at 50.0 µM 20.8% | [4]; [7] -3% | [4]; [8] 47% | [4]; at 50.0 µM 18.2%

COc1cc(/C=C/C(C)=O)ccc1O
inactive: [1]; at 50.0 µM 18.1% and 35.2% and 5.45% | [2]; at 50.0 µM -10.4% and 9.95% and -15.9% | [5]; at 50.0 µM -6.5% and 21.9% and -16.1% | [3]; at 50.0 µM -17.4% and -22.3% and -1.45% | [6]; at 50.0 µM 1.7% and 3.35% and 4.4% | [4]; at 50.0 µM -4.85% and 23.2% and -20.9%

COc1cc2oc(-c3ccc(O)cc3O)c(CC=C(C)C)c(=O)c2c(O)c1/C=C/C(C)C
active: [2]; [8] 98% | [2]; at 50.0 µM 90.7% | [5]; [8] 97% | [5]; at 50.0 µM 91% | [3]; [8] 98% | [3]; at 50.0 µM 88.8% | [4]; [8] 97% | [4]; at 50.0 µM 90.3%
inactive: [2]; [7] 8% | [5]; [7] 10% | [3]; [7] 24% | [4]; [7] 9%

N#CSCc1ccc(Cl)c(CSC#N)c1
inactive: [1]; [7] 18% | [5]; [7] 8% | [3]; [7] 10% | [6]; [7] 16% | [4]; [7] 10%
active: [1]; [8] 99% | [1]; at 50.0 µM 99% | [5]; [8] 99% | [5]; at 50.0 µM 98.8% | [3]; [8] 98% | [3]; at 50.0 µM 98.2% | [6]; [8] 100% | [6]; at 50.0 µM 98.8% | [4]; [8] 99% | [4]; at 50.0 µM 99%

Cc1nc(-n2nc(-c3ccccc3)cc2-c2ccccc2)sc1C(/C=C\c1ccc([N+](=O)[O-])cc1)=N/NC(=S)NN
inactive: [1]; [7] 4% | [1]; at 50.0 µM 61.3% | [2]; [7] 3% | [2]; at 50.0 µM 37.1% | [3]; [7] 0% | [3]; [8] 67% | [3]; at 50.0 µM 10.8% | [6]; [7] 25% | [6]; at 50.0 µM 65.7% | [4]; [7] -2% | [4]; at 50.0 µM 64.8%
active: [1]; [8] 87% | [2]; [8] 86% | [6]; [8] 88% | [4]; [8] 80%

COc1ccc(CC2C(=O)NC(C)C(=O)N(C)C3Cc4ccc(cc4)Oc4cc(ccc4O)CC(C(=O)NC(C)C(=O)NC(C)C(=O)N2C)N(C)C3=O)cc1 (centres undefined)
inactive: [2]; [7] 25% | [2]; [8] 64% | [2]; at 50.0 µM 39.8% | [5]; [7] 25% | [5]; [8] 48% | [5]; at 50.0 µM 66.5% | [3]; [7] 46% | [6]; [7] 16% | [6]; [8] 64% | [6]; at 50.0 µM 59.6% | [4]; [7] -1% | [4]; at 50.0 µM 53.5%
active: [3]; [8] 72% | [3]; at 50.0 µM 70.5% | [4]; [8] 77%

CN(C)CC/C(=N\Nc1ccc(Cl)cc1)c1ccccc1
active: [2]; [7] 100% | [2]; [8] 99% | [2]; at 50.0 µM 98.8% | [5]; [7] 100% | [5]; [8] 99% | [5]; at 50.0 µM 99% | [3]; [7] 96% | [3]; [8] 99% | [3]; at 50.0 µM 95.9% | [6]; [7] 98% | [6]; [8] 99% | [6]; at 50.0 µM 99.6% | [4]; [7] 99% | [4]; [8] 99% | [4]; at 50.0 µM 98.7%
